The supplement of paper PMC11732987, “Enantioselective OTUD7B fragment discovery through chemoproteomics screening and high-throughput optimisation” (Communications Chemistry, 2025)

Columns and labels:
Test in all cases: log2 ratio of Biotin-Ahx-Ub-VS probe labelling (fragment/DMSO); higher = less target engagement (more negative = stronger competition), active = hit call of the paper (q ≤ 0.05, log2 ratio ≤ -1)
Conditions in all cases: compound concentration: 200 uM; treatment time: 3 h
USP34 = USP34 (UniProt Q70CQ2)
USP34, sequence (Q70CQ2 whole entry, the tested form may be a part): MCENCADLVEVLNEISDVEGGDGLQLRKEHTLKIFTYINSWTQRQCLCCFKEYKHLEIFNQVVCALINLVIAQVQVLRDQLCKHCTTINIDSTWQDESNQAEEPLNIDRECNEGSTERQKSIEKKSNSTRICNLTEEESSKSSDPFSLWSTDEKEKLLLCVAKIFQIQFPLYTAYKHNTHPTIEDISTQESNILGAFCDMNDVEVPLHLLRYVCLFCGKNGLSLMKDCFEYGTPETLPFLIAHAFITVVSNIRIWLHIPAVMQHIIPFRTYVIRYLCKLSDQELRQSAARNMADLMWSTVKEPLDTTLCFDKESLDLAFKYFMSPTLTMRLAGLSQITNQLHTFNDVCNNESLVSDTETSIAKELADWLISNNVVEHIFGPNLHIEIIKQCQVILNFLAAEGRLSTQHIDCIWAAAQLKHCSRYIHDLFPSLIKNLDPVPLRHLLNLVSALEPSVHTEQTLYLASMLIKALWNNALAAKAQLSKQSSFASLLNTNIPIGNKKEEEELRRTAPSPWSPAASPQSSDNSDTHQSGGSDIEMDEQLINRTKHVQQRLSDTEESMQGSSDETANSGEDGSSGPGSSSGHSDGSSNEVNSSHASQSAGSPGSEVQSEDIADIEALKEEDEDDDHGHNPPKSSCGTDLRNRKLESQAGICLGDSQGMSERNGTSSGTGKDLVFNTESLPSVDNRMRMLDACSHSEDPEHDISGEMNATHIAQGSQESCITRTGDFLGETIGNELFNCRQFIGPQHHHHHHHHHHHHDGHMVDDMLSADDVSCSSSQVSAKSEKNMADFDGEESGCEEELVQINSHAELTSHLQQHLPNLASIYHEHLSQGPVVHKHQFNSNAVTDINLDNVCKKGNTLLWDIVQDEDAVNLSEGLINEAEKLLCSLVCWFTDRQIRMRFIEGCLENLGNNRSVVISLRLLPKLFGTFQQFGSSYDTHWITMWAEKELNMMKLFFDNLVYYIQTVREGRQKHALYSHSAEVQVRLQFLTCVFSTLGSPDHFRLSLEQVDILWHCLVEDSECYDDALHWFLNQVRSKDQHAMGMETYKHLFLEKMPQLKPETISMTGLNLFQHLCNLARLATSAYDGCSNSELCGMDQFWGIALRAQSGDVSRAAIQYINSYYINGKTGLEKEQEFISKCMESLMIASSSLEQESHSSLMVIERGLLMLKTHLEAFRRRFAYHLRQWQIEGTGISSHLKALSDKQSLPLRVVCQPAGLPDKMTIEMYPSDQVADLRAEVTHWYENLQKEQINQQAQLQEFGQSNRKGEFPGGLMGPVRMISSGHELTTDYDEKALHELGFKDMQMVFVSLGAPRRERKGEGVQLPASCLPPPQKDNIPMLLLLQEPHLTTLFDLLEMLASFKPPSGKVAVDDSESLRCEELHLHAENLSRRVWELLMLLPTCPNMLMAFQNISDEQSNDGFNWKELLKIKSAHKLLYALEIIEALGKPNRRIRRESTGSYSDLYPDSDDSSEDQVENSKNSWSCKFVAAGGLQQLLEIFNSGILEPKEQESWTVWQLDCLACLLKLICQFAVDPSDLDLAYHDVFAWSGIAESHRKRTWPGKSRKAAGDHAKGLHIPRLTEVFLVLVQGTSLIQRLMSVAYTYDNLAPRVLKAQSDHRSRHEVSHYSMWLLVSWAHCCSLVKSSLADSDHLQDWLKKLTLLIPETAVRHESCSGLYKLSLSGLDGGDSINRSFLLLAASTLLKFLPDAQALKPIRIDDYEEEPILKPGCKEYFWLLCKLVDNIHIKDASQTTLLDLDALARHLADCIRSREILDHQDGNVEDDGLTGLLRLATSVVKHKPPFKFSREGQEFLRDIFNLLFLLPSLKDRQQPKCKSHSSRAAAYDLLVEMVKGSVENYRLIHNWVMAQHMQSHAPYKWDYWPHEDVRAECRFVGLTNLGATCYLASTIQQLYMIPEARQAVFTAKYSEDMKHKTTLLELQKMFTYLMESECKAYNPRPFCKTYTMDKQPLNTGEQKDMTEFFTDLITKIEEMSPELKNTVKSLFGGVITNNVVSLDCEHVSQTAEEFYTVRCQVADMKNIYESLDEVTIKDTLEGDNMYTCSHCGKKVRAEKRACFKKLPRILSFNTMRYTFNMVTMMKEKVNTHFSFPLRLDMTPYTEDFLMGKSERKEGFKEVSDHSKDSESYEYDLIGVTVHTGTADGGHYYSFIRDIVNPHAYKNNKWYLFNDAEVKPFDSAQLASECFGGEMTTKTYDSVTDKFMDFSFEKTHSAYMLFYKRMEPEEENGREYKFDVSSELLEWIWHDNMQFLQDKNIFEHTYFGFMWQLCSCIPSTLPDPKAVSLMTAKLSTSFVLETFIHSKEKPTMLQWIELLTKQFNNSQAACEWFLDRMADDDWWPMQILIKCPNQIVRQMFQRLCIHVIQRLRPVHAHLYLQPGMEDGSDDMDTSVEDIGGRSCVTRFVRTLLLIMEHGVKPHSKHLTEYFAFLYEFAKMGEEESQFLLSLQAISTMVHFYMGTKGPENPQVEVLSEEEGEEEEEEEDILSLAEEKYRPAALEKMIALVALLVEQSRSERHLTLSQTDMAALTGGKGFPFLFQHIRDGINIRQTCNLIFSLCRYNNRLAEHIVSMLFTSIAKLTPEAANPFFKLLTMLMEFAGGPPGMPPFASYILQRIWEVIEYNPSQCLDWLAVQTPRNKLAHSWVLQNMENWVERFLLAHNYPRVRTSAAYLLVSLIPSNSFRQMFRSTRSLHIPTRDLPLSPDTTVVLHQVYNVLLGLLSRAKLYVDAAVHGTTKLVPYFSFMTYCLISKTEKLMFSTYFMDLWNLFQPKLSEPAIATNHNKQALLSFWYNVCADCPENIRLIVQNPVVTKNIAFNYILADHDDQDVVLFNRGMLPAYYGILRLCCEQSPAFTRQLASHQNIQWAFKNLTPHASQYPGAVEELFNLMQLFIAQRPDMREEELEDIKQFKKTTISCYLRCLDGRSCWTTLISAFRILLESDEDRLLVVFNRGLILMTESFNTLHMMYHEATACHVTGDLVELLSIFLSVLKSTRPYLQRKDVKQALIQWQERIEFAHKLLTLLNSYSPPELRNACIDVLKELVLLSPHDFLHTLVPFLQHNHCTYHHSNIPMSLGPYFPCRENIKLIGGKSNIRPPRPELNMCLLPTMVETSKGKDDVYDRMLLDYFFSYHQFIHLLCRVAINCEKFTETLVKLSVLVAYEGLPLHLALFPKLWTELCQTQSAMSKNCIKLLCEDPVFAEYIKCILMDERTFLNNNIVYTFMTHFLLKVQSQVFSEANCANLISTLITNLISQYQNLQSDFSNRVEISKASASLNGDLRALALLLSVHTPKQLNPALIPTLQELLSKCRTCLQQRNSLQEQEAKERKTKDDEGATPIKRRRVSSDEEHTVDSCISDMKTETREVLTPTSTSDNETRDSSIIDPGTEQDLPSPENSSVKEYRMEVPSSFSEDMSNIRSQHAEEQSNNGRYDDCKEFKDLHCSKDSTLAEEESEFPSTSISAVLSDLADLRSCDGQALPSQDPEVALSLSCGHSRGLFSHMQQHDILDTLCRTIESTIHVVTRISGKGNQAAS
How it was run: (§1)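 HEK293T lysate in Tris/CHAPS/IGEPAL buffer with protease inhibitors (495 µg per sample) was given fragment at 200 µM or vehicle for 3 h, in triplicate. It then received Biotin-Ahx-Ub-VS at 0.5 µM final for 1 h. Labelled DUBs were NeutrAvidin-enriched, digested with LysC and trypsin, and run by diaPASEF LC-MS/MS. Values are average log2 fragment/vehicle ratios by unpaired t-test on global-median-normalised Spectronaut quantities of proteins with ≥2 unique peptides.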

USP36 = target: T1, USP36 (UniProt Q9P275)
T1 sequence (whole entry): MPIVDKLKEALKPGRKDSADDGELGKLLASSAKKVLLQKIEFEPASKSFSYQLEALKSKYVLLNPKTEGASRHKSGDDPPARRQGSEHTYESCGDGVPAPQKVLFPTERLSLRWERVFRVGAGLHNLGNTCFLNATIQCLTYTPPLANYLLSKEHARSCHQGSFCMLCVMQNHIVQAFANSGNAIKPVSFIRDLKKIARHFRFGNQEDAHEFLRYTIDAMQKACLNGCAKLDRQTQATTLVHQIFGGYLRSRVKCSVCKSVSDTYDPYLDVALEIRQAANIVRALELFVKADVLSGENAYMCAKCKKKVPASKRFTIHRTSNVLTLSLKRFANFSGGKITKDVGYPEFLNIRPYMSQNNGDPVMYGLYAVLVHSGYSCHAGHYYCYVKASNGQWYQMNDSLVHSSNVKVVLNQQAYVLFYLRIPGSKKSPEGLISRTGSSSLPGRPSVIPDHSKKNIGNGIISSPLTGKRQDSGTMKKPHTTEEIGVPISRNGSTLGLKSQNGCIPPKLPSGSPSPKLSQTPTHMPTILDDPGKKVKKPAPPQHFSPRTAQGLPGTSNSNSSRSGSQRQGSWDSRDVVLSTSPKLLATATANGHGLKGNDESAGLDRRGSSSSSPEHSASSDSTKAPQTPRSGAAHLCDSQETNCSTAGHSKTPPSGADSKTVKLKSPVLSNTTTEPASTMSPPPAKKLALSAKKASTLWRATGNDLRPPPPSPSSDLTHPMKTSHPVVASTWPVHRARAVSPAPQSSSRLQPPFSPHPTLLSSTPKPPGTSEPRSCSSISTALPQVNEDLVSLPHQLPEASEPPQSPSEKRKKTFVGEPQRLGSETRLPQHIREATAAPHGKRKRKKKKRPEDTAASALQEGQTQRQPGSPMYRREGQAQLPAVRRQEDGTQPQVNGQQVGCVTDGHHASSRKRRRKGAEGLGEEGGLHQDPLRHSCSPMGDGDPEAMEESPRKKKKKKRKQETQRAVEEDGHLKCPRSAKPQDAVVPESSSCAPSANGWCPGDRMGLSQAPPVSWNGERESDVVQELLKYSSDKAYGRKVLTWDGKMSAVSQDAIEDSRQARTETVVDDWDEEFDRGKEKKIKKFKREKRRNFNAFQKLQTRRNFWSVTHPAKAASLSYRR
How it was run: as §1

USP38 = target: T2, USP38 (UniProt Q8NB14)
T2 sequence (whole entry): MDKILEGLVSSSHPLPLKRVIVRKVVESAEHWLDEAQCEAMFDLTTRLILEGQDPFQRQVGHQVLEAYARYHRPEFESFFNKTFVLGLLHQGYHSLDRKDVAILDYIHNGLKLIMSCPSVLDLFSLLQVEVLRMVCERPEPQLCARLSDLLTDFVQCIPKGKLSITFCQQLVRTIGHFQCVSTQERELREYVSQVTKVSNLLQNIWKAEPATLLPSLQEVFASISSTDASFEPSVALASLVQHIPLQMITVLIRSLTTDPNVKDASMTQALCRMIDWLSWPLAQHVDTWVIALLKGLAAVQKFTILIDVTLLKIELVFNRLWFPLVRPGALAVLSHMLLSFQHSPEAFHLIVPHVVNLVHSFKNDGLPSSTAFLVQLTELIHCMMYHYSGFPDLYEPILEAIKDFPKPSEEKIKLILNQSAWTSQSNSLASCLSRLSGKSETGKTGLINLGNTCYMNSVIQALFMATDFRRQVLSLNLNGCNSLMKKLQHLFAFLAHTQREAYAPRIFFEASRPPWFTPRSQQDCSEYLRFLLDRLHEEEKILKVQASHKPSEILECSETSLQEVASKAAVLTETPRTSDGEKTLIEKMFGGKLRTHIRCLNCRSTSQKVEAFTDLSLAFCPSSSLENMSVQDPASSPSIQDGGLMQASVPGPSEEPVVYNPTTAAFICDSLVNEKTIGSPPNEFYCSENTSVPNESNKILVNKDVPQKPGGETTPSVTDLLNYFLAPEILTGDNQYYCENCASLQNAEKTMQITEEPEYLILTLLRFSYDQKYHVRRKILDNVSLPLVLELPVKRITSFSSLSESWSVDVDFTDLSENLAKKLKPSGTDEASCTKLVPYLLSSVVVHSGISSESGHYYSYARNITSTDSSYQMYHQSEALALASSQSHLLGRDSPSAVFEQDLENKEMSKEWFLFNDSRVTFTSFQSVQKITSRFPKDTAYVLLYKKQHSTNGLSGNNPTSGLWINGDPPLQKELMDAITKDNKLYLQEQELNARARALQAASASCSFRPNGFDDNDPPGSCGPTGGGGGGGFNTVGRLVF
How it was run: as §1

USP39 = target: T3, USP39 (UniProt Q53GS9)
T3 sequence (whole entry): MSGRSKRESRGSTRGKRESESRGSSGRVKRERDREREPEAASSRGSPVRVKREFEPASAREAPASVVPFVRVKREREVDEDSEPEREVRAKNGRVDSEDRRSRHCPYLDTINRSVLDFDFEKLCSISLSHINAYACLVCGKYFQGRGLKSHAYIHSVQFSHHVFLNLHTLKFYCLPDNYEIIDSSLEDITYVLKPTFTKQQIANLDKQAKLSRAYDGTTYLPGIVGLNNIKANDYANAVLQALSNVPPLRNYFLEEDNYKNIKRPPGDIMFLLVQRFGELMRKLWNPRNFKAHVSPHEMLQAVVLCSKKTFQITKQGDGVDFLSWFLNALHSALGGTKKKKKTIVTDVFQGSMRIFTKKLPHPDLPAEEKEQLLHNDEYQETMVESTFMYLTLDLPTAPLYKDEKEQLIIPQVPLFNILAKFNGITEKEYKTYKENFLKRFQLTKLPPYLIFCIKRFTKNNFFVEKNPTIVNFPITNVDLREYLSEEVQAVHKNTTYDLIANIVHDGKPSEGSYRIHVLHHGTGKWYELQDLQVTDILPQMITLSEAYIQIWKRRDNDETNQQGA
How it was run: as §1

USP4 = target: T4, USP4 (UniProt Q13107)
T4 sequence (whole entry): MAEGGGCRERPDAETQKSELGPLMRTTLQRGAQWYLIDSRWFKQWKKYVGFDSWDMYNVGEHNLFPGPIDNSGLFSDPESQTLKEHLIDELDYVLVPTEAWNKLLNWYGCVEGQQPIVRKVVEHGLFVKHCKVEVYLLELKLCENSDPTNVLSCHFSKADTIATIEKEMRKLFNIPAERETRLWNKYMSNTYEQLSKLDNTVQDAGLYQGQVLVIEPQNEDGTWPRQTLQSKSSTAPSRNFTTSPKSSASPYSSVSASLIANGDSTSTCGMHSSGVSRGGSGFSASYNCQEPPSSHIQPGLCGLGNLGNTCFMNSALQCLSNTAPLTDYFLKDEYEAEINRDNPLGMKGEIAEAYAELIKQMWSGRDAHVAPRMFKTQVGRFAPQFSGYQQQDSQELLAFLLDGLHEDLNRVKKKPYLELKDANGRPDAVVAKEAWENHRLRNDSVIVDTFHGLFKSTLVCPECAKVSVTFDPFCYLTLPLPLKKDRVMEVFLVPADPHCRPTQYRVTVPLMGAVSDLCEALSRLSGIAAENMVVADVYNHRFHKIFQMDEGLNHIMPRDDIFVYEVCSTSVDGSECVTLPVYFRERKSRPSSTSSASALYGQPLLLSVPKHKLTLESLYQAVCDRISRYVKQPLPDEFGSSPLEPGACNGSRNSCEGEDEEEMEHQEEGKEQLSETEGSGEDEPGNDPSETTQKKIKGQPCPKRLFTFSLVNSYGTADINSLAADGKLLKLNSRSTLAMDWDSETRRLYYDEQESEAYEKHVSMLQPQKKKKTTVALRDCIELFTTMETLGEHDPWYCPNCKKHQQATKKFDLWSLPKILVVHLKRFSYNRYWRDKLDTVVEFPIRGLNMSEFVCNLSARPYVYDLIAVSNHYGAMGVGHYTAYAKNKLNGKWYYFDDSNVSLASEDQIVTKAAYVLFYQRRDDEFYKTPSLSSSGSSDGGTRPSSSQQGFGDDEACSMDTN
How it was run: as §1

Measured: log2 ratio of Biotin-Ahx-Ub-VS probe labelling

Cc1ccc(CN(CCO)C(=O)CCl)cc1
inactive: USP34 0.0432 | USP36 -0.00999 | USP38 -0.303 | USP39 -0.0925 | USP4 -0.21
